{
  "source": "PubChem BioAssay (EPA / NIEHS)",
  "note": "Inconclusive results are not listed. Active and inactive are the calls of the source. The calls were made as follows, unless noted: active = hit-call score of the fitted dose curve at least 0.9, where 1 is the maximum; inconclusive = response in the unintended direction; inactive = score below 0.9.",
  "data": [
    {"tested_on": "not listed separately", "test": "TOX21_PR_LUC_Followup_Agonist_viability: Viability Assessment in the Tox21 HEK293 Progesterone Receptor (PR) Agonism Luciferase Follow-Up Assay (AID 2283941);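 also: compound exposure 16 h at 37 °C; loss of signal means cytotoxicity so actives lower viability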", "procedure,_shortened": "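Luminescent ATP quantitation (CellTiter-Glo) serves as the read-out; a drop flags cytotoxic compounds. Cells are HEK293-PR-A-luc grown in 10% charcoal-stripped FBS, plated 3,000/well, and exposed to compound for 16 h.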", "values": [
      {"smiles": "C#CC1(O)CC[C@H]2[C@@H]3CCC4=CCCC[C@@H]4[C@H]3CC[C@@]21C", "note": "(stereo not given in full)", "AC50": "72.7 µM (active)"},
      {"smiles": "Cc1ccc(C(C)c2ccc(C)c(C)c2)cc1C", "outcome": "inactive"},
      {"smiles": "C[C@]12C=CC(=O)C=C1CC[C@@H]1[C@@H]2[C@@H](O)C[C@@]2(C)[C@H]1CC[C@]2(O)C(=O)CO", "outcome": "inactive"},
      {"smiles": "CC(=O)[C@H]1[C@H](C#N)C[C@H]2[C@@H]3CC=C4C[C@@H](O)CC[C@]4(C)[C@H]3CC[C@@]21C", "outcome": "inactive"},
      {"smiles": "CCC(=O)Oc1ccc(/C(CC)=C(\\CC)c2ccc(OC(=O)CC)cc2)cc1", "outcome": "inactive"},
      {"smiles": "CCOC(=O)c1ccccc1C(=C1C=C(Br)C(=O)C(Br)=C1)c1cc(Br)c(O)c(Br)c1", "outcome": "inactive"},
      {"smiles": "Nc1ccc(-c2ccc(F)cc2)cc1", "outcome": "inactive"},
      {"smiles": "CC(C)(c1cc(Br)c(OCCO)c(Br)c1)c1cc(Br)c(OCCO)c(Br)c1", "outcome": "inactive"},
      {"smiles": "COc1ccc(C(Cl)=C(c2ccc(OC)cc2)c2ccc(OC)cc2)cc1", "outcome": "inactive"}
    ]},
    {"molecular_target": "Thyroid hormone receptor alpha (Rattus norvegicus) + Thyroid hormone receptor beta (Rattus norvegicus) (UniProt P18113+P63059)", "test": "TOX21_TR_LUC_GH3_Antagonist_Followup: Tox21 GH3 Thyroid Hormone Receptor Antagonism Luciferase Follow-Up Assay (AID 2283942)", "procedure,_shortened": "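Confirmatory qHTS, antagonist mode: T3 (1.0 nM final) + test cpd, 15 conc, 92 uM–5nM final, GH3 rat pituitary line, 24 h, 37C. Luc reporter, RLU vs DMSO.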", "values": [
      {"smiles": "c1cc(N(CC2CO2)CC2CO2)ccc1OCC1CO1", "note": "(stereo not given)", "AC50": "60.9 µM (active)"},
      {"smiles": "COCc1c(C(C)C)nc(C(C)C)c(/C=C/[C@@H](O)C[C@@H](O)CC(=O)O)c1-c1ccc(F)cc1", "outcome": "inactive"},
      {"smiles": "Oc1ccc(Cl)cc1Cc1cc(Cl)ccc1O", "AC50": "18.7 µM (active)"},
      {"smiles": "COc1ccc(C(Cl)=C(c2ccc(OC)cc2)c2ccc(OC)cc2)cc1", "outcome": "inactive"},
      {"smiles": "N=c1ccn2c(n1)O[C@H]1[C@H](O)[C@@H](CO)O[C@H]12", "outcome": "inactive"}
    ]},
    {"molecular_target": "THRA (gene 7067) (UniProt P10827)", "sequence (P10827 whole entry, looked up, the tested form may be a part)": "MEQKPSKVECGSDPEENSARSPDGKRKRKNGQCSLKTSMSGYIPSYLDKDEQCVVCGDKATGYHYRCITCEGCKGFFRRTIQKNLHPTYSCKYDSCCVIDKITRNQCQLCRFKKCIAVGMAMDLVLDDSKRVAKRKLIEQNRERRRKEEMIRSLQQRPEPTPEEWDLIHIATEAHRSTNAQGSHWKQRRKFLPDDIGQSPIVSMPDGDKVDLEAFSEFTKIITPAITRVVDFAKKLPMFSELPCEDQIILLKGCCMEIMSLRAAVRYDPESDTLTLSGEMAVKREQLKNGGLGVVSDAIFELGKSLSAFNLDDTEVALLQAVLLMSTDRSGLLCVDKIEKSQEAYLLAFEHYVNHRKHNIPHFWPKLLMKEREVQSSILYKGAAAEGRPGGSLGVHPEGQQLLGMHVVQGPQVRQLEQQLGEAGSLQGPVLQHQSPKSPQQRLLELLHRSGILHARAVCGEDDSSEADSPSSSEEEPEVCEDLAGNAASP", "test": "TOX21_TRA_COA_Agonist_Followup_ratio: Tox21 Thyroid Hormone Receptor alpha Agonism through Coactivator Recruitment Follow-Up Assay, Ratio (AID 2283948; active = hit-call score of the fitted dose curve at least 0.9, where 1 is the maximum; inactive = score below 0.9)", "procedure,_shortened": "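Cell-free TR-FRET: GST-tagged TRα LBD (2.5 nM) with 0.10% BSA and compound, then fluorescein-SRC-2 peptide (200 nM) and Tb-anti-GST antibody (2 nM). Readout 520:495 nm ratio (ex 340 nm), normalized to DMSO (0%) and T3 (100%).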", "values": [
      {"smiles": "CCCCCCC(O)CO", "note": "(stereo not given)", "outcome": "inactive"},
      {"smiles": "NC(CO)(CO)CO", "AC50": "40.6 µM (active)"},
      {"smiles": "C[Si](C)O[Si](C)(C)O[Si](C)(C)O[Si](C)C", "outcome": "inactive"}
    ]},
    {"molecular_target": "THRA (gene 7067) (UniProt P10827)", "test": "TOX21_TRA_COA_Antagonist_Followup_ratio: Tox21 Thyroid Hormone Receptor alpha Antagonism through Coactivator Recruitment Follow-Up Assay, Ratio (AID 2283953)", "procedure,_shortened": "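This follow-up to the GH3 luciferase screen checks specificity in a cell-free format. It measures SRC-2 coactivator peptide binding to TRα LBD by TR-FRET and scores loss of ratio signal relative to DMSO.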", "values": [
      {"smiles": "Cc1oncc1C(=O)Nc1ccc(C(F)(F)F)cc1", "outcome": "inactive"},
      {"smiles": "c1cc(N(CC2CO2)CC2CO2)ccc1OCC1CO1", "note": "(stereo not given)", "outcome": "inactive"},
      {"smiles": "COCc1c(C(C)C)nc(C(C)C)c(/C=C/[C@@H](O)C[C@@H](O)CC(=O)O)c1-c1ccc(F)cc1", "outcome": "inactive"},
      {"smiles": "Oc1ccc(Cl)cc1Cc1cc(Cl)ccc1O", "outcome": "inactive"}
    ]},
    {"molecular_target": "THRB (gene 7068) (UniProt P10828)", "sequence (P10828 whole entry, looked up, the tested form may be a part)": "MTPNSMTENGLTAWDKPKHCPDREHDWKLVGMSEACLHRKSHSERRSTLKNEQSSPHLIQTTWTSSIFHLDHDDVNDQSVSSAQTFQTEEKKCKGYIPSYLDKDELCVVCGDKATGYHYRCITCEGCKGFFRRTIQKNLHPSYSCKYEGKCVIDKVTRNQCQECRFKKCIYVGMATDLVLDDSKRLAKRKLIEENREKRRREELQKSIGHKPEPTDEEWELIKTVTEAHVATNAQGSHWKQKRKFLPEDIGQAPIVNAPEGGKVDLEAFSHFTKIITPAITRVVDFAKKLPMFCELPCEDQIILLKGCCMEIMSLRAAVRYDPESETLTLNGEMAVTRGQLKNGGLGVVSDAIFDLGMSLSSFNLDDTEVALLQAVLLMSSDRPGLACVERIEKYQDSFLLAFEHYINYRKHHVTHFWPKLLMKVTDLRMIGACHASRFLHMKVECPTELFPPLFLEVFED", "test": "TOX21_TRB_BLA_Antagonist_Followup_ratio: Tox21 Thyroid Hormone Receptor beta Antagonism Beta-lactamase (BLA) Follow-Up Assay, Ratio (AID 2283958)", "procedure,_shortened": "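In this antagonist-mode follow-up, a stably integrated GAL4-TRβ LBD fusion drives a UAS-beta-lactamase reporter in HEK293T cells. Loss of ratio signal relative to DMSO after 18 h treatment indicates activity; parallel CellTiter-Glo flags cytotoxicity.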", "values": [
      {"smiles": "Cc1oncc1C(=O)Nc1ccc(C(F)(F)F)cc1", "outcome": "inactive"},
      {"smiles": "c1cc(N(CC2CO2)CC2CO2)ccc1OCC1CO1", "note": "(stereo not given)", "outcome": "inactive"},
      {"smiles": "COCc1c(C(C)C)nc(C(C)C)c(/C=C/[C@@H](O)C[C@@H](O)CC(=O)O)c1-c1ccc(F)cc1", "outcome": "inactive"},
      {"smiles": "Oc1ccc(Cl)cc1Cc1cc(Cl)ccc1O", "AC50": "38.3 µM (active)"},
      {"smiles": "COc1ccc(C(Cl)=C(c2ccc(OC)cc2)c2ccc(OC)cc2)cc1", "outcome": "inactive"},
      {"smiles": "N=c1ccn2c(n1)O[C@H]1[C@H](O)[C@@H](CO)O[C@H]12", "outcome": "inactive"}
    ]},
    {"tested_on": "not listed separately", "test": "TOX21_TRB_BLA_Antagonist_Followup_viability: Viability Assessment in the Tox21 Thyroid Hormone Receptor beta Antagonism Beta-lactamase (BLA) Follow-Up Assay (AID 2283961)", "procedure,_shortened": "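HEK293T cells with GAL4-human TRβ LBD and UAS-bla reporter, 3,000 cells/well in 2% charcoal-stripped FBS medium; 11-point concentrations in triplicate, 18 h at 37C. Viability from ATP by CellTiter-Glo luminescence, 30 min RT, same plates.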", "values": [
      {"smiles": "Cc1oncc1C(=O)Nc1ccc(C(F)(F)F)cc1", "outcome": "inactive"},
      {"smiles": "c1cc(N(CC2CO2)CC2CO2)ccc1OCC1CO1", "note": "(stereo not given)", "outcome": "inactive"},
      {"smiles": "COCc1c(C(C)C)nc(C(C)C)c(/C=C/[C@@H](O)C[C@@H](O)CC(=O)O)c1-c1ccc(F)cc1", "outcome": "inactive"}
    ]}
  ]
}
